SW480 rereplic = DNA re-replication induction in SW480 cells | SW480 DNA re-replication, Hoechst DNA content imaging, 48 h | AID 624297 | Potency, µM (series often up to 46.1 µM), for inactives: at the top dose re-replication activation, actives largely listed as activators | 340,000 compounds, 1.8% hits; also: % of control where 0% means no effect; nearly all actives have a fitted effect of over 55% in size
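Readout is total intensity of Hoechst-stained nuclei, excited at 405 nm and collected at 500-530 nm. Compound treatment lasted 48 hr at 37 C in 5% CO2 before staining.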
KB-V1 MDR tox = kills drug-selected multidrug resistant KB-V1 cells; KB-V1 MDR cells viability, CellTiter-Glo, 72 h; Potency, µM (top dose mostly 46.1 µM), usual class: cytotoxic; 400,000 compounds, 3.4% hits; AID 1347076; also: % is scaled to controls: 0 for no effect and ±100 for the full control effect; nearly all actives have a fitted effect of over 60% in size
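Potencies derive from concentration-effect curves fitted to normalized luminescence (CellTiter-Glo) of KB-V1 cells treated for 72 h at 37 degrees C in phenol-red-free DMEM containing 10% FBS.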
KB-3-1 tox = kills parental KB-3-1 adenocarcinoma cells; KB-3-1 viability, CellTiter-Glo ATP luminescence, 72 h; Potency, µM (titrated, usually from 46.1 µM), most hits filed as cytotoxic; 400,000 compounds, 1.4% hits; AID 1347075; also: % is scaled to controls: 0 for no effect and ±100 for the full control effect; nearly all actives have a fitted effect of over 60% in size
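Here the drug-naive KB-3-1 line serves as comparator for MDR sub-line selectivity; cells received compound titrations, 72 h at 37 °C, then CellTiter-Glo readout.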
PINK1 expr mod = modulators of PINK1 expression. Potency, µM (series often up to 76.6 µM), without a hit: at the highest dose activation (PINK1 increase), most hits filed as activators. PINK1 immunofluorescence, high-content cytometry, 24 h. 410,000 compounds, 0.2% hits. AID 624263; active = well fitted activation curve with a large enough effect; inconclusive = small, poorly fitted or top-dose-only effect; cell line not stated here; also: % of control where 0% means no effect; nearly all actives have a fitted effect of over 65% in size
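Fluorescence from anti-PINK1 antibody, together with nuclear and cell stains, was scanned on a laser-scanning cytometer. Before staining, stable-line cells were incubated 24 hours with compounds at 5 concentrations; primary antibody 12 h at 10 degrees C.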
MCF10A rereplic = DNA re-replication induction in MCF 10a cells. AID 624296. Potency, µM (series often up to 46.1 µM), for inactives: at the top dose activity, positive = re-replication, actives largely listed as activators. MCF 10A DNA re-replication, Hoechst nuclear intensity, 48 h. 350,000 compounds, 2.9% hits; also: % of control where 0% means no effect; nearly all actives have a fitted effect of over 50% in size
* hit, by the source's call; i = inactive; ? = inconclusive; . = no result shown; ! = not confirmed by another sample; [ ] = dose if it differs, or a comment. Only some compounds are listed: those with a hit (about 6.7% of all), similar ones and a draw of the others. Unless noted, calls follow the shape of the dose curve; as a rule, active = well fitted curve in the direction sought with a large enough effect; inconclusive = small, poorly fitted or top-dose-only effect, or another doubt; inactive = no such curve, though single readings can be large; an effect the other way counts as inactive or inconclusive. Potency is read from the fitted curve at half-maximal effect.

SMILES	SW480 rereplic	KB-V1 MDR tox	KB-3-1 tox	PINK1 expr mod	MCF10A rereplic
Cc1ccc(S(=O)(=O)N(C)c2ccc(OCC(=O)Nc3nc(-c4ccccc4)cs3)cc2)cc1	-4%	i	i	1%	?
O=C(NCCO)c1ccc2nc(-c3ccco3)c(-c3ccco3)nc2c1	-1%	i	i	1%	-5%
Cc1ccc(CSCc2nc3ccccc3[nH]2)cc1	?	i	i	-2%	16µM*
COC(=O)c1ccc(CN2C(=O)NC(Cc3c[nH]c4ccccc34)C2=O)cc1 (configuration not stated)	-3%	18µM*	i	4%	0%
CCOc1cnn(-c2ccccc2)c(=O)c1Cl	6%	i	i	23%	26µM*
CCc1ccc(NC(=S)N(Cc2ccc(Cl)cc2)Cc2ccc(C(=O)O)cc2)cc1	-3%	i	i	1%	16%
Cc1ccc2c(C)c(C)c(=O)n(C)c2c1	-2%	15µM*	i	-4%	2%
CCOC(=O)c1cnc(-n2nc(C)cc2C)nc1NNc1nc(C)cc(C)n1	-23%	i	i	0%	-1%
Cc1nc(NC(=O)c2ccco2)sc1C(=O)O	-9%	4.6µM*	13µM*	0%	1%
COP(=O)(OC)c1nc(-c2ccc(C)cc2)oc1N1CCCCC1	1%	i	i	1%	4%
Nc1ccc2nc(CCCCCCCCc3nc4ccc(N)cc4[nH]3)[nH]c2c1	0%	i	i	3%	2.3µM*
CCOCCCNC(=O)C1CCC(CNS(=O)(=O)c2cccc3nsnc23)CC1 (configuration not stated)	-8%	21µM*	i	?	-1%
CC(=O)Nc1ccc(NS(=O)(=O)c2cc(-c3cnc(C4CC4)o3)ccc2C)cc1	-6%	?	i	6%	-5%
Cc1cccc(Cn2c(Cc3ccccc3)nc3ccccc32)c1	0%	21µM*!	i	6%	24%
c1ccc(NC2=NCCCCS2)cc1	-1%	i	i	-4%	6%
CCOC(=O)Cn1nc(C)cc1NC(=O)c1ccncc1	-2%	i	i	0%	1%
Cc1noc(C)c1C(=O)N1CCC[C@@]2(CCN(c3ncccn3)C2)C1	.	.	.	1%	.
Cc1ccc(NC(=O)c2ccc(NCCCN3CCOCC3)c([N+](=O)[O-])c2)cc1Cl	?	23µM*	8.2µM*	4%	?
Oc1ccc(Cl)cc1C1C=C(c2ccc3c(c2)OCO3)NC(c2ccc(C(F)(F)F)cc2)N1 (configuration not stated)	.	i	?	1%	.
COc1ccc(OC)c(CN2CCCC(c3nc(-c4ccncc4)ncc3-c3ccccc3C)C2)c1 (configuration not stated)	.	.	.	1%	.
CC1CCN(c2cc3c(cc2F)c(=O)c(S(=O)(=O)c2cccc(Cl)c2)cn3Cc2ccccc2)CC1	.	.	.	17%	.
Fc1ccc(Nc2nc(-c3cccc(Cl)c3)c3c(n2)-c2ccccc2OC3)cc1	.	i	i	2%	.
COc1ccccc1C1=NC(c2ccccc2)CN1c1ccccc1 (configuration not stated)	6.5µM*	i	i	12%	5.2µM*
COc1cccc(-c2nc3cc4c(cc3cc2CN(C(=O)c2csc(C)n2)C2CC2)CCC4)c1OC	.	.	.	1%	.
O=C(NC(=S)NNC(=O)c1ccccc1O)c1ccccc1	15µM*	i	?	-2%	30%
SMILES	SW480 rereplic	KB-V1 MDR tox	KB-3-1 tox	PINK1 expr mod	MCF10A rereplic
O=[N+]([O-])c1cc(/C=N/O)ccc1SCc1ccccc1Cl	?	21µM*	i	-1%[38.3 µM]	?
Cc1ccc2c(c1)[C@H]1[C@H](CO2)[C@H](c2ccccc2)[C@]2(C)C(=O)Nc3ccc(Br)cc3C(=O)N12	?	i	i	4%	11%
CS(=O)(=O)N1CCN(Cc2cc3nc(-c4cccc5[nH]ncc45)nc(N4CCOCC4)c3s2)CC1	.	?	5µM*	1%[153 µM]	.
CCOC(=O)c1c(Nc2cccc(C(=O)OC)c2)nnc(-c2ccccc2)c1-c1ccccc1	.	13µM*	i	-4%	.
CCOc1ccc(S(=O)(=O)N2CCN(c3c(C)cccc3C)CC2)c2ccccc12	.	?	i	0%	.
Cc1ccccc1NC(=O)CCCSc1nc2ccccc2s1	0%	15µM*	i	1%	13%
CCC(COC)NC(=O)c1cnn(-c2ncc3c(n2)-c2ccccc2CCC3)c1C (configuration not stated)	.	.	.	0%	.
CCOc1ccccc1NC(=O)CSc1nccn1Cc1ccc(F)cc1	.	.	.	-1%	.
Cc1ccccc1CN1C(=O)c2ccccc2Sc2ccc(C(=O)NC(C)c3ccccc3)cc21 (configuration not stated)	.	.	.	0%	.
COc1cccc(/C=N/NC(=O)c2nc(-c3ccccc3)cc(-c3ccccc3)n2)c1O	8.2µM*	?	?	0%	7%
Cc1ccc(-c2nn(-c3ccccc3)cc2CO)cc1	-5%	i	i	2%	-1%
O=C(NCc1ccccc1F)C1CCCN(C(=O)Nc2ccc(F)cc2)C1 (configuration not stated)	-26%	i	i	1%	-6%
NC(=O)c1sc2nc(-c3ccccc3)c3c(c2c1N)CCCC3	15µM*	i	i	1%	21µM*
COc1ccc(Cn2c(C3CC3)nc3ccc(NC(=O)c4cccnc4)cc3c2=O)cc1	?	?	5.8µM*	4%	1%
Cc1ccc(-n2ncc3c(SCc4cccc(C)c4)ncnc32)cc1	-1%	i	i	0%	1%
O=C1CC(=O)N(C2CCCCC2)C(=O)N1c1ccccc1S(=O)(=O)Oc1ccccc1	.	i	i	0%	.
COc1c(O[C@H]2O[C@@H](CO)[C@@H](O)[C@@H](O)[C@@H]2O)cc2c(c1OC)-c1ccc(SC)c(=O)cc1[C@H](NC(C)=O)CC2	0%[20.6 µM]	.	.	.	0%[20.6 µM]
O=C(Nc1nc2ccc(S(=O)(=O)N3CCCC3)cc2s1)C1CCCCC1	7.3µM*	3.7µM*	2.6µM*	6%	10µM*
O=C(CSc1ccc(Cl)cc1)N1CCN(c2ccc(Cl)cc2[N+](=O)[O-])CC1	2%	?	i	0%[38.3 µM]	18µM*
CC(C)(C)C(=O)c1cnc(Nc2ccccc2Cl)s1	-6%[9.22 µM]	i	?	2%	-2%
CC(C)Cc1ccc(CN2CCCC(NC(=O)CCN3CCCCC3=O)C2)cc1 (configuration not stated)	?	i	i	0%	0%

Compound activity deposited in PubChem BioAssay by National Center for Advancing Translational Sciences (NCATS).
